Reference: PubChem BioAssay (NCATS)
Values joined by “and” are separate entries in the source; they are usually repeats but may differ in a detail not shown here. Equal entries are not always repeated. Results filed as inconclusive are left out. Active and inactive are the calls of the source. Calls come from the whole dose curve.

Test: qHTS Assay for Lipid Storage Modulators (AID 1519); for activity change, negative = inhibition: % is set by controls: 0 for no effect and ±100 for the full control effect
Settings: Drosophila S3 cells, BODIPY lipid droplet/cell ratio, laser cytometry, cells loaded with oleic acid
Text: NIH Molecular Libraries Probe Production Centers Network [MLPCN]
NIH Chemical Genomics Center [NCGC]
Assay Submitter (PI): Beller, Mathias; Max-Planck-Institut fur Biophysikalische Chemie
NCGC Assay Overview: Storing lipids as a reservoir for energy or the anabolism of elementary metabolites is a common feature of probably all cells and is conserved from bacteria to humans. The universal cellular lipid storage organelle is the so-called lipid storage droplet (LD). Although ubiquitous, LDs share a simple structure composed of a hydrophobic core that harbors the storage lipids, which is shielded by a droplet-specific phospholipid monolayer to which proteins are attached. The current model of LD biogenesis involves an incorporation of the lipid core into the membrane leaflets of the endoplasmic reticulum (ER) followed by a subsequent budding-like maturation of a LD, which ultimately pinches off. Once released, LD volume can increase by localized lipogenesis or fusion of existing droplets. Storage lipids are re-mobilized enzymatically by lipase activity. Lipase regulation in the adipocyte is heavily studied and involves multiple components including catecholamine signaling, the LD-associated proteins Perilipin and comparative gene identification-58 (CGI-58) and at least two lipases named hormone sensitive lipase (HSL) and adipocyte triglyceride lipase (ATGL). LD regulation outside of the adipocyte is poorly understood and only few components are known. However, there is an urgent need to learn more about ectopic fat depots as mislocalized storage of lipids, for example in the liver or muscle, is an eminent health problem associated with insulin resistance or the metabolic syndrome. We developed a laser-scanning cytometer assay to enable 1,536-well screening and combined the results of the small molecules screen with an RNAi database based on lipid storage.
NCGC Assay Protocol Summary:
We dispensed 4 uL of cells at 1.25 x 10^6 cells/mL into LoBase Aurora COC 1,536-well plates (black walled, clear bottom) with a bottle-valve solenoid-based dispenser (Aurora) to obtain 5,000 cells/well. Triacsin C (Sigma-Aldrich T-4540), an inhibitor of long-chain fatty acyl CoA synthetase that blocks synthesis of triglycerides, was used as a positive control for lipid under-storage. A total of 23 nL of compound solution of different concentrations were transferred to the assay plates using a Kalypsys pin tool equipped with a 1,536-pin array containing 10-nL slotted pins (FP1S10, 0.457-mm diameter, 50.8 mm long; V&P Scientific). One microliter of oleic acid (400 uM) was added, and the plate was lidded with stainless steel rubber gasket lined lids containing pinholes. […] Fluorescence was detected by excitation of the fluorophores with a 488-nm laser on an Acumen Explorer (TTP Lab Tech). The total intensity in channel 1 (500-530 nm) reflected lipid droplet accumulation. […] The ratio of the total intensity in PMT channel 1 over total intensity of channel 3 was also calculated. Percent activity was computed relative to an internal control (100% inhibited lipid droplet deposition due to the presence of 20 uM Triacsin C), which was added to 32 wells/plate.

[1] = measured here: cell count channel max response
[2] = measured here: lipid channel max response

SMILES | activity change, negative = inhibition (at 25.7 µM (top of the series)) | max response [1] | max response [2] | activity change, negative = inhibition (at 57.5 µM (top of the series))
CN1CCN2c3ccccc3Cc3ccccc3[C@@H]2C1 | -3.71% (inactive) | -3.28% | -8.62% | 
CC(C)[N+]1(C)[C@@H]2CC[C@H]1CC(OC(=O)[C@@H](CO)c1ccccc1)C2 (stereo partly specified) | 1.72% (inactive) | 2.23% and -7.97% | 5.73% and -12.6% | -6.35% (inactive)
CO[C@@]12C[C@@H](COC(=O)c3cncc(Br)c3)CN(C)[C@H]1Cc1cn(C)c3cccc2c13 | -0.393% (inactive) | -7.54% | -4.61% | 
O=C1CC[C@H](N2C(=O)c3ccccc3C2=O)C(=O)N1 | -1.97% (inactive) | 11% and -21.2% | 5.6% and -23.7% | -4.08% (inactive)
O=S(=O)(NCCNC/C=C/c1ccc(Br)cc1)c1cccc2cnccc12 |  | -29.8% | -49.7% | -23.6% (inactive)
N#Cc1cc2[nH]c(=O)c(=O)[nH]c2cc1[N+](=O)[O-] |  | 12.9% | 17.2% | 2.55% (inactive)
C[C@H](C[C@H](N)C(=O)O)C(=O)O |  | -13.2% | -13.5% | -1.92% (inactive)
CSc1nc(N)c2ncn([C@H]3O[C@H](COP(=O)(O)OP(=O)(O)OP(=O)(O)O)[C@@H](O)[C@@H]3O)c2n1 |  | -2.91% | 1.82% | 4.02% (inactive)
O=C(O)Cc1cc(I)c(Oc2cc(I)c(O)c(I)c2)c(I)c1 |  | 12.2% | 14.7% | 3.04% (inactive)
Cc1cccc(C)c1NC(=O)C[N+](C)(C)C |  | -10.6% | -11.6% | -1.34% (inactive)
N[C@H](C(=O)O)c1ccc(C(=O)O)cc1 |  | -4.05% | -7.12% | -2.07% (inactive)
Cc1o[nH]c(=O)c1CC[C@H](N)C(=O)O |  | -7.36% | -2.41% | 4.78% (inactive)
O=C(O)[C@H]1CCCNC1 |  | -0.0867% | -1.72% | -2.39% (inactive)
